Experimental findings from ChEMBL document CHEMBL3433997, “St. Jude Leishmania screening dataset” (2016) are described below.

One may read the inhibition as the change of the read-out against control, counted positive when it falls.

For this assay, the target named is Glucose transporter (Leishmania mexicana) (UniProt O61059). Description: ST_JUDE_LEISH: Cytotoxicity at 2uM final concentration against transgenic Leishmania Mexicana promastigotes LmGT2 that are glucose transport deficient and complemented with the L. Mexicana glucose transporter 2. Activity is measured by DNA content using SYBR green in vitro. The format is functional.
As for `Fc1ccc2[nH]c(-c3cccc(-c4ccc(CNCC5CCCO5)cc4)c3)nc2c1` (stereo not given), the inhibition is -1.42%.
In the case of `Cc1cc(NC(=O)NCCN2CCC(NS(=O)(=O)c3ccc(C(F)(F)F)cc3)C2)c2ccccc2n1` (stereo not given) it was 7.4%; in that of `O=C(NCCCN(Cc1ccc(F)cc1)c1ccccn1)C(c1cc2ccccc2o1)N1CCN(C(c2ccccc2)c2ccccc2)CC1` (stereo not given), 1.89%; in that of `N#Cc1cccc(-c2cccc(C(=O)NC3CCC(CCN4CCc5ccc(C#N)cc5CC4)CC3)c2)c1` (stereo not given), 11.2%.
In the case of `Fc1ccc2[nH]c(-c3ccc(-c4ccc(CN5CCC(CCN6CCCCC6)CC5)cc4)s3)nc2c1` it was 4.98%; in that of `CC(C)(C)c1ccc(O)c(CNC2CCCCC2)c1`, 3.1%.
Consider `O=C(Nc1cccc(-c2ccc(-c3nc4cc(C(F)(F)F)ccc4[nH]3)s2)c1)c1c[nH]cn1`, for which the inhibition is 0.77%.
For `CCn1cnc2c(Nc3cccc([N+](=O)[O-])c3)nc(N3CCC(N4CCCCC4)CC3)nc21`, the inhibition was -0.24%.
For the compound `CCCC(C)c1cnc2nc(N)nc(N)c2c1C` (stereo not given), the inhibition turned out to be 4.24%.
`Cc1cccc2nc(-c3cccc(-c4ccc(CNCc5cnn(-c6ccccc6)n5)cc4)c3)[nH]c12`: the inhibition amounted to 0.22%.
For the compound `CCCCCCCCCC(=O)NCC1CC(Br)=NO1` (stereo not given), the inhibition is -1.46%.
To `COc1ccc(NC(=O)Nc2ccc(-c3cccc(-c4nc5ccccc5[nH]4)c3)cc2)cc1` belongs 2.89%.
Regarding `CC(C)Sc1nc2c(c(=O)n1CCc1ccccc1)C1(CCCC1)Cc1ccccc1-2`, the inhibition came to 2.88%.
Take `CCCCCCCN1CC[C@@H](CCCc2ccnc3ccc(OC)cc23)[C@@H](CCN)C1`: the inhibition stood at 0.84%.
Turning to `N#Cc1ccc(N/C(=N\c2ccc(-c3ccccc3)cc2)NCCc2c[nH]c3ccccc23)c(O)c1`, the inhibition is 8.99%.
To `CCN1CCN(Cc2ccc(NC(=O)c3cc4ccc5cccnc5c4[nH]3)cc2)CC1` belongs 11.4%.
To `Cc1ccccc1C1CCN(C2CCC(NC(=O)c3ccc4c(c3)-c3nocc3C(C)O4)CC2)CC1` (stereo not given) belongs 5.18%.
For `COc1cc2nc(N3CCC(CNC(=O)c4ccc(-c5ccc(C(=O)N(C)C)cc5O)cc4)CC3)nc(N)c2cc1OC`, the inhibition was -1.24%.
For the compound `CN(C)C(=S)N/N=C1/C(=O)Nc2ccccc21`, the inhibition turned out to be 1.43%.
In the case of `O=C(C=Cc1ccc(Cl)c(Cl)c1)NCCCCCN1CCC(CCNS(=O)(=O)c2ccc(F)cc2)CC1` it was 4.55%.
Turning to `COC1CCC(C(=O)Nc2ccc(-c3cccc(-c4nc5cccc(C)c5[nH]4)c3)cc2)CC1` (stereo not given), the inhibition amounted to 3.5%.
Take `CS(=O)(=O)NCCCNCc1ccc(-c2ccc(-c3nc4cc(C(F)(F)F)ccc4[nH]3)cc2)cc1`: the inhibition came out at 1.11%.
Consider `O=c1cc(NCCCNCc2cccc(SC(F)(F)F)c2)[nH]c2ccccc12`, for which the inhibition worked out at 3.15%.
For `COc1ccc2nc3cc(Cl)ccc3c(NCCCCN)c2c1`, the inhibition turned out to be 0.04%.
To `CC(=O)N(Cc1nc(-c2cc(Cl)c(Cl)s2)cs1)c1c(C)cccc1C` belongs 5.58%.
For `Cc1cccc2nc(-c3ccc(-c4cccc(NC(=O)Nc5ccccc5)c4)cc3)[nH]c12`, the inhibition was 8.18%.
In the case of `Cc1cc(N(C)C)nc(Nc2ccc(NC(=O)c3ccccc3C)cc2)n1`, the inhibition came out at 5.05%.
In the case of `CN(C)c1ccc(C2c3[nH]cnc3CCN2C(=O)Nc2cccc([N+](=O)[O-])c2)cc1` (stereo not given) it was 1.43%; in that of `O=S(=O)(NCCN1CCCC1)c1ccc(-c2ccc(CNCc3ccsc3)cc2)cc1F`, -0.2%.
`Cc1ccnc(-n2c(C)cc(C=C3SC(=Nc4ccccc4)N(Cc4ccco4)C3=O)c2C)c1`: the inhibition is 4.69%.
To `O=c1cc(NCCCNCc2ccc3c(c2)OC(F)(F)O3)[nH]c2ccccc12` belongs -1.35%; to `CC(=O)NCC(=O)NC1=NC(=N)N(OCc2ccc3ccccc3c2)C(C)(C)N1`, 0.35%; to `CN1CCCN(Cc2ccc(-c3ccc(NS(=O)(=O)c4cccc5cccnc45)cc3)cc2)CC1`, 0.05%.
With `Cc1cc(N2CCCC2)nc(Nc2ccc(NC(=O)c3ccccc3C)cc2)n1`, the inhibition came to 0.46%.
As for `Cc1ccc2nc(C)cc(N/N=C/c3ccccc3[N+](=O)[O-])c2c1`, the inhibition worked out at 7.96%.
With `O=C(C=Cc1ccc(Cl)c(Cl)c1)NCCCCCN1CCC(CCCNC(=O)/C=C/c2ccccc2)CC1`, the inhibition stood at 1.62%.
Turning to `Cc1cccc2nc(-c3ccc(-c4cccc(NC(=O)C(C)CN(C)C)c4)s3)[nH]c12` (stereo not given), the inhibition was 0.27%.
On to `Cc1nnsc1C(=O)Nc1cccc(-c2ccc(-c3nc4ccccc4[nH]3)s2)c1`, for which the inhibition was -0.11%.
Turning to `CC(C)Cn1c(Sc2ccc(C#N)c([N+](=O)[O-])c2)nnc1-c1ccccc1`, the inhibition came out at 3.76%.
In the case of `COc1cc([N+](=O)[O-])ccc1NC(=O)Nc1ccc(OC(F)(F)F)cc1`, the inhibition is -2.01%.
